# From PubChem BioAssay (EPA / NIEHS)
# Inconclusive results are not listed. Calls of active or inactive are those of the source. The calls were made as follows: active = hit-call score of the fitted dose curve at least 0.9, where 1 is the maximum; inconclusive = response in the unintended direction; inactive = score below 0.9.
# Molecular target: rat Adrenergic Receptor, Alpha 2 (Adra2), Non-selective Binding, Adra2a (gene 25083) (UniProt P22909)
# Experiment: NVS_GPCR_rAdra2_NonSelective: NovaScreen (NVS) G Protein-Coupled Receptor Assay for rat Adrenergic Receptor, Alpha 2 (Adra2), Non-selective Binding (AID 2283299)
# Method in brief: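 Rat cortical membranes, radioligand competitive displacement read by filter-based scintillation counting 1.25 hours after dosing. Primary screen in duplicate at 25 uM; actives followed up in concentration series.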
# Chain of rat Adrenergic Receptor, Alpha 2 (Adra2), Non-selective Binding, Adra2a (gene 25083) (P22909 whole entry, looked up): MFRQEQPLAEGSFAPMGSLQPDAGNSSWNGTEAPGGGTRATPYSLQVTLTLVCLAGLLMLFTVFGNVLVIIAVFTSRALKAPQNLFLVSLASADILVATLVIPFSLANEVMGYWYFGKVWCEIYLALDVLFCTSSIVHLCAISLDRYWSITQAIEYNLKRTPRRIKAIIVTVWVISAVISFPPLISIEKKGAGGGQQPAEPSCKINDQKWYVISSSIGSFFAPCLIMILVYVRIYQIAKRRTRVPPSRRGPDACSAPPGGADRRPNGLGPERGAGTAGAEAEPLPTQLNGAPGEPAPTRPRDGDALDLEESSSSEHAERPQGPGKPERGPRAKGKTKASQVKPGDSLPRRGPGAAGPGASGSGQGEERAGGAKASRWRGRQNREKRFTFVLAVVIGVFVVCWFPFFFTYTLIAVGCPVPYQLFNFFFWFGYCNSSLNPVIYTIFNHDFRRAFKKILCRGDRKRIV
SMILES,AC50,outcome
CSc1ccc(Oc2ccc(S(N)(=O)=O)cc2CN(C)C)cc1C,10.6 µM (active),–
NC(=Nc1ccccc1)Nc1ccccc1,–,inactive
O=C(N[C@@H](c1ccccc1)[C@@H]1CCCCN1)c1cccc(C(F)(F)F)c1Cl,39.2 µM (active),–
CCc1nc(N)nc(N)c1-c1ccc(Cl)cc1,6.56 µM (active),–
COc1ccc(OC(F)(F)F)cc1CN[C@H]1CCCN[C@H]1c1ccccc1,13.1 µM (active),–

# Molecular target: Adra2b (gene 24174) (UniProt P19328)
# Sequence (P19328 whole entry, looked up): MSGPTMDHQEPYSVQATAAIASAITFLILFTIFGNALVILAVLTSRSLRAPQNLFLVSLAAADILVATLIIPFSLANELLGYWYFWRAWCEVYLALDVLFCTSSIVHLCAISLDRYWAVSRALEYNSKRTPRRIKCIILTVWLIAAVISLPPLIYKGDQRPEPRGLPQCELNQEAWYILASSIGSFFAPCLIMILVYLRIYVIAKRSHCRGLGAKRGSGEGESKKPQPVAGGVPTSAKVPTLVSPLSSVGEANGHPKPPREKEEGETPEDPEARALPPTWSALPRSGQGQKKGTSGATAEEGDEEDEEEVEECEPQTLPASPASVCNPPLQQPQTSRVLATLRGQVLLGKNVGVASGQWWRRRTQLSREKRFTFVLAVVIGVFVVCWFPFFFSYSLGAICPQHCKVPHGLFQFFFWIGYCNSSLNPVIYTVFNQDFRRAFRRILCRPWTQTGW
# Experiment: NVS_GPCR_rmAdra2B: NovaScreen (NVS) G Protein-Coupled Receptor Assay for hybird cells Adrenergic, Alpha 2B Receptor (Adra2B) (AID 2283306)
# Method in brief: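 Radioligand filter-binding assay on membrane proteins from neuroglioma/blastoma hybrid cells (rodent), 1 h after dosing; scintillation counting, loss of signal vs DMSO. Primary screen in duplicate at 25 uM, actives then run in concentration series.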
SMILES,AC50,outcome
CCN(CC)CCOc1ccc(C(=C(Cl)c2ccccc2)c2ccccc2)cc1,16 µM (active),–
Cc1ccc(-c2cc(C(F)(F)F)nn2-c2ccc(S(N)(=O)=O)cc2)cc1,–,inactive
CSc1ccc(Oc2ccc(S(N)(=O)=O)cc2CN(C)C)cc1C,1.74 µM (active),–
NC(=Nc1ccccc1)Nc1ccccc1,11.7 µM (active),–
CCc1nc(N)nc(N)c1-c1ccc(Cl)cc1,5.45 µM (active),–
COc1ccc(OC(F)(F)F)cc1CN[C@H]1CCCN[C@H]1c1ccccc1,9.2 µM (active),–
Cc1cc(SC2=C(O)C[C@@](CCc3ccc(N)cc3)(C(C)C)OC2=O)c(C(C)(C)C)cc1CO,–,inactive
